Assay outcomes from PubChem BioAssay.
Sampled rows, rich in hits. Any-hit rate of the full collection: about 6.6%.
HT1080-NT tox: kills 2HG-producing HT-1080-NT fibrosarcoma cells; HT-1080-NT fibrosarcoma viability, CellTiter-Glo ATP luminescence, 48 h; Potency, µM (top dose mostly 46.1 µM), hits mostly cytotoxic; 360,000 tested, 1.6% active;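 also: NT is the 2HG producing partner of a matched IDH1 knockdown line; nearly all actives have a fitted effect of over 55% in size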
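Viability of the 2HG-overproducing fibrosarcoma line after 48 hours of compound exposure at 37 degrees C was determined by luminescence with CellTiter-Glo, and concentration-effect curves were then fitted and categorized.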
KB-V1 MDR tox: kills drug-selected multidrug resistant KB-V1 cells; KB-V1 MDR cells viability, CellTiter-Glo, 72 h; Potency, µM (highest dose often 46.1 µM), most hits filed as cytotoxic; 400,000 tested, 3.4% active; also: nearly all actives have a fitted effect of over 60% in size
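Compound-treated KB-V1 multidrug-resistant cells, 72 h, 37 degrees C; viability by CellTiter-Glo. Fitted qHTS curves give the values.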
KB-3-1 cytotox: kills parental KB-3-1 adenocarcinoma cells; KB-3-1 viability, CellTiter-Glo ATP luminescence, 72 h; AID 1347075; 400,000 tested, 1.4% active; Potency, µM (doses to about 46.1 µM), hits mostly cytotoxic; also: nearly all actives have a fitted effect of over 60% in size
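KB-3-1 parental drug-naive adenocarcinoma cells in DMEM/10% FBS, incubated 72 h at 37 C with pin-transferred compounds across a concentration series. Viability by CellTiter-Glo luminescence; concentration-response curves fitted after normalization.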
HepG2 tox: HepG2 cytotoxicity, counter-screen for TGF-b inhibitors; 410,000 tested, 0.76% active; AID 588856; HepG2 CAGA-GFP viability, ATP luminescence, 18 h; Potency, µM (series often up to 46.1 µM), actives largely listed as cytotoxic
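HepG2 CAGA-GFP cells (1000/well, DMEM with 1% FBS) received compound, then TGF-beta at 500 pg/mL final, and were incubated 18 hours at 37 degrees C. Viability was read by CellTiter-Glo luminescence. Media-only wells were set as complete cell-killing and DMSO as no toxicity.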
TGFb SMAD3 inh: inhibitors of TGF-b signaling; HepG2 CAGA-GFP TGF-b/SMAD3 reporter, GFP fluorescence, 18 h; TGF-beta stimulated, 500 pg/mL final; Potency, µM (top dose mostly 46.1 µM), most hits filed as inhibitors; 410,000 tested, 1.2% active; also: nearly all actives have a fitted effect of over 65% in size
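Per well, imaged GFP fluorescence of HEPG2 CAGA-GFP cells gives the signal; cells get compound, then TGF-beta (500 pg/mL final), 18 h at 37 degrees C; %Activity versus -TGF-beta and +DMSO controls.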
HT1080 IDH1KD tx: toxicity to HT-1080 IDH1 knockdown cells (counter line); HT-1080 IDH1 knockdown viability, ATP luminescence, 48 h; Potency, µM (highest dose often 46.1 µM), hits mostly cytotoxic; 360,000 tested, 2% active; AID 686971
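Viability of IDH1-knockdown HT-1080 fibrosarcoma cells was assessed by CellTiter-Glo after 48 h at 37 °C with titrated compound; concentration-effect curves were classified by fit quality and response size.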
Large screens that a line does not name were inactive. Calls follow the shape of the dose curve; as a rule, active = well fitted curve in the direction sought with a large enough effect; inconclusive = small, poorly fitted or top-dose-only effect, or another doubt; inactive = no such curve, though single readings can be large; an effect the other way counts as inactive or inconclusive.

CC(C)CC(N)c1csc(Nc2cnccn2)n1 (stereo not given)	TGFb SMAD3 inh inconclusive
CC(=O)NC(c1ccco1)c1cc(Cl)c2ccccc2c1O (stereo not given)	none (no result: HT1080-NT tox, HT1080 IDH1KD tx)
CCn1c(SCC(=O)Nc2ccc(N3CCOCC3)cc2)nnc1-c1ccc(OC)cc1	KB-V1 MDR tox 16.4µM
Cc1ccc(O)c(-c2cc(-c3ccccc3[N+](=O)[O-])[nH]n2)c1	TGFb SMAD3 inh inconclusive
COc1cc(SC)ccc1C(=O)N1CCN(S(=O)(=O)/C=C/c2ccccc2)CC1	none
COc1ccc(CCn2c(C)cc(C(=O)CN3C(=O)C(=O)N(Cc4ccco4)C3=O)c2C)cc1	HT1080-NT tox inconclusive, KB-3-1 cytotox 5.8µM, HT1080 IDH1KD tx inconclusive
CC(/C=N/n1c(-c2cccnc2)n[nH]c1=S)=C\c1ccccc1	KB-V1 MDR tox 16µM
Cc1cccc(CNC(=O)c2ccc3c(c2)N(C)C(=O)C2CCCCN32)c1 (stereo not given)	none (no result: HT1080-NT tox, HT1080 IDH1KD tx)
O=C(NNC(=S)NC1CCCCC1)c1cccs1	KB-V1 MDR tox 23µM
Cc1[nH]c2c(ccc3cccnc32)c1C	none
Oc1ccccc1-c1cc(-c2ccccc2Cl)[nH]n1	KB-V1 MDR tox 21µM, TGFb SMAD3 inh inconclusive
COc1cc2c(C(=O)N3CCN(c4ccc(F)cc4)CC3)cn(CC(C)C)c(=O)c2cc1OC	TGFb SMAD3 inh inconclusive (no result: HT1080-NT tox, HT1080 IDH1KD tx)
O=S(Cc1ccc(Br)cc1)Cc1nnc(SCc2c(Cl)cccc2Cl)n1-c1ccccc1 (stereo not given)	KB-V1 MDR tox 0.82µM, TGFb SMAD3 inh inconclusive
c1ccc(CNc2nc(NCC3CC3)nc3cc(-c4ccccc4)sc23)cc1	HT1080-NT tox 23µM, KB-3-1 cytotox inconclusive, TGFb SMAD3 inh inconclusive, HT1080 IDH1KD tx inconclusive
COc1ccc(CCNC(=O)CSc2nc3scc(-c4ccccc4)c3c(=O)[nH]2)cc1	TGFb SMAD3 inh 12.6µM
COc1ccc(C2CC(=O)N(Cc3ccccc3)c3c2c(C)nn3-c2nc(C)cc(C)n2)c(OC)c1 (stereo not given)	KB-3-1 cytotox inconclusive (no result: HT1080-NT tox, HT1080 IDH1KD tx)
CC(=O)NC(c1ccco1)c1cc(F)c2cccnc2c1O (stereo not given)	KB-3-1 cytotox inconclusive, HepG2 tox 8.91µM, TGFb SMAD3 inh inconclusive (no result: HT1080-NT tox, HT1080 IDH1KD tx)
NC(=S)N/N=C/c1ccccc1[N+](=O)[O-]	KB-V1 MDR tox inconclusive
O[Si](CCCN1CCCCC1)(c1ccc(F)cc1)C1CCCCC1 (stereo not given)	HT1080-NT tox inconclusive, KB-V1 MDR tox inconclusive, HT1080 IDH1KD tx 21µM
O=C(O)c1ccc(CN2C(=O)c3cccc4c([N+](=O)[O-])ccc(c34)C2=O)cc1	HT1080-NT tox inconclusive, KB-V1 MDR tox inconclusive, KB-3-1 cytotox inconclusive, HT1080 IDH1KD tx inconclusive
CN(C)c1ccc(NC(=O)CSc2nnc(-c3cccs3)n2Cc2ccco2)cc1	KB-V1 MDR tox 7.31µM, KB-3-1 cytotox inconclusive
OCCN=C1CCCc2c1[nH]c1ccc(Cl)cc21	KB-V1 MDR tox 0.73µM, KB-3-1 cytotox 2.1µM
CC1(C)Cc2c(sc3nc(-c4cccs4)n(N)c(=O)c23)CO1	HT1080-NT tox inconclusive, KB-V1 MDR tox 8.2µM, HT1080 IDH1KD tx inconclusive
Cc1ccc(S(=O)(=O)N2[C@@H](c3ccc(Cl)c(Cl)c3)C(C(=O)O)=C[C@H]2C(C)(C)C)cc1	TGFb SMAD3 inh inconclusive
Cc1cc(C)c(C(=O)c2ccc(C(=O)NC(C)(C)C)cc2)c(C)c1	none
COc1cc(C(=O)NCC(c2ccco2)N2CCCC2)ccc1OCc1ccc(Cl)cc1Cl (stereo not given)	HT1080-NT tox inconclusive, KB-V1 MDR tox inconclusive, TGFb SMAD3 inh inconclusive, HT1080 IDH1KD tx inconclusive
CCC(=NCCc1c(C)[nH]c2ccccc12)C1=C(O)CC(c2ccccc2)CC1=O (stereo not given)	HT1080-NT tox inconclusive, KB-V1 MDR tox 3.7µM, KB-3-1 cytotox 4.6µM, TGFb SMAD3 inh inconclusive, HT1080 IDH1KD tx 8.2µM
O=C(Nc1ccc([N+](=O)[O-])cc1Cl)c1cc(Cl)ccc1O	HT1080-NT tox 0.37µM, KB-V1 MDR tox 1µM, KB-3-1 cytotox 1.2µM, HT1080 IDH1KD tx 0.37µM
CN1OC[C@@H]2CN(Cc3ccccc3)[C@H](c3cccc(N4CCOCC4)c3)C[C@@H]21	none
Cc1nn(-c2ccccc2)c(C)c1/C=N/NC(=O)CSc1nc2ccccc2c(=O)n1-c1ccc(Br)cc1	HT1080-NT tox 21µM, KB-V1 MDR tox 23µM, KB-3-1 cytotox inconclusive, TGFb SMAD3 inh inconclusive, HT1080 IDH1KD tx 13µM
COc1ccc2c(CNCc3ccc(C)o3)c(C(=O)O)n(Cc3ccccc3C)c2c1	none (no result: HT1080-NT tox, HT1080 IDH1KD tx)
